Screening data (PubChem)
Most compounds without a hit are left out; they make up all but 1.7% or so of the library.
PTHR1 ag = PTHR1 (human) receptor agonism; Q03431; HEK293 GP2 PTHR1 cells, GloSensor cAMP luminescence, 1 h; Potency, µM (highest dose often 115 µM), usual class: activators; 410,000 compounds, 0.075% hits; AID 743266; also: nearly all actives have a fitted effect of over 55% in size
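HEK-293-derived GP2 cells expressing PTHR1 and a GloSensor cAMP reporter, 3,000/well, plated overnight, given luciferin plus IBMX (each 0.5 mM as added) for 1 h at 37 °C, then compound for 1 h at 37 °C. Luminescence was read after 15 min at room temperature.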
GLP1R ag = GLP-1 receptor (human) agonism; Potency, µM (highest dose often 45.6 µM), most hits filed as activators; HEK293 GLP-1R CRE-luciferase, luminescence, 4-6 h; cells express a hypersensitive GLP-1R form; 380,000 compounds, 0.007% hits
Target sequence (P43220 whole entry, looked up): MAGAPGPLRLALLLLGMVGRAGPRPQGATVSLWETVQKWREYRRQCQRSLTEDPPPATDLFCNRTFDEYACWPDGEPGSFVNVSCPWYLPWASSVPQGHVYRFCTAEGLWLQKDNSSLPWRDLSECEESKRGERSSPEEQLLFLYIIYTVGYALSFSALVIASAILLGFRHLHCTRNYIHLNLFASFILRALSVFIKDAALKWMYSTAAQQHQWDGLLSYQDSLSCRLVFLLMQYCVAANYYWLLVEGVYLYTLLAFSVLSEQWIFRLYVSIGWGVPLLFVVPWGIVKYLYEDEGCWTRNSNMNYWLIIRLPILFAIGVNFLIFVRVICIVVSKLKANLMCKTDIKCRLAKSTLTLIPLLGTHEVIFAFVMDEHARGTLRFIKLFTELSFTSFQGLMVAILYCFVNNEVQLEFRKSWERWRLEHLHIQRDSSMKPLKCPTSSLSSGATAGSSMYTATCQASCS
GLP1R cytotox = cytotoxicity in counter-screen for GLP-1R inverse agonists. 410,000 compounds, 0.13% hits. HEK293 cAMP-luciferase reporter cells, luminescence, 24 h. Potency, µM (highest dose often 38.3 µM), hits mostly inhibitors. AID 624418;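 also: loss of luciferase light is scored as toxicity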
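1536-well qHTS counterscreen of the MLSMR; 200 cells/uL, 12 h pre-incubation, 23 nL cpd, 24 h at 37 deg C 5% CO2, luciferase detection reagent, 12 min RT, luminescence. Inhibition = undesired.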
GLP1R inv ag = acts as inverse agonist at human GLP-1 receptor; HEK293 GLP-1R CRE-luciferase, luminescence, 24 h; GLP-1R form is constitutively active; AID 624417; P43220; Potency, µM (series often up to 38.3 µM), actives largely listed as inhibitors; 410,000 compounds, 1.6% hits; also: nearly all actives have a fitted effect of over 55% in size
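HEK293 cells stably co-expressing a cAMP-responsive luciferase reporter and constitutively active GLP-1R were seeded, incubated 12 h, then exposed to compounds for 24 h at 37 C. Luminescence was read 12 min after detection reagent; inverse agonists lower signal.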
Hits are given with their value; – = inactive; ? = inconclusive; · = no result given. Calls follow the shape of the dose curve; as a rule, active = well fitted curve in the direction sought with a large enough effect; inconclusive = small, poorly fitted or top-dose-only effect, or another doubt; inactive = no such curve, though single readings can be large; an effect the other way counts as inactive or inconclusive.

SMILES	PTHR1 ag	GLP1R ag	GLP1R cytotox	GLP1R inv ag
CCOC(=O)N1CCc2c(sc(NCc3ccc(N(C)C)cc3)c2C(=O)Nc2ccc(OC)cc2)C1	–	·	–	–
O=C(Nc1ccc(Oc2cccnc2)cc1)c1ccc([N+](=O)[O-])cc1	–	–	–	–
COc1ccc(S(=O)(=O)NCC(c2ccco2)N2CCc3ccccc32)cc1 (stereo not given)	–	–	–	6.3µM
O=C(Nc1ccccc1OCc1ccccc1)c1ccccc1Br	–	–	–	10µM
COc1ccccc1NC(=S)NCCc1ccc(Cl)cc1	–	–	–	5µM
COc1ccc(C(=O)NCC(c2ccco2)N2CCc3ccccc32)c(OC)c1 (stereo not given)	–	–	–	8.9µM
Cc1ccc(-n2nc3c(N4CCCC(C(=O)NCc5ccccc5C)C4)nnc(C)c3c2C)cc1 (stereo not given)	–	·	–	–
CC1CCN(c2ncnc3c2cnn3-c2ccc(F)cc2)CC1	–	·	–	–
S=C(NNc1ccc2ccccc2c1)NC1CCCCC1	–	–	?	10µM
Cc1ccc(CN(C)C(=O)CN2C(=O)NC3(CCCc4ccccc43)C2=O)c(C)c1 (stereo not given)	–	–	–	3.16µM
CCN(CC)C(=O)c1ccc(/C=C/c2c[nH]c3ccccc23)[n+](C)c1	–	–	–	–
CC(C)(S)C(=O)NC(CS)C(=O)O (stereo not given)	·	–	·	·
Cc1c(C(=O)NCCc2ccccc2)oc2ccccc12	–	–	–	?
CC1=C(c2ccc(C)cc2)S(=O)(=O)N(Cc2ccc(C(=O)NCc3cccc(C)c3)cc2)C1=O	–	·	–	–
O=[N+]([O-])c1ccc(Cl)cc1NCc1cccnc1	–	–	–	5.6µM
COc1ccc(Cl)cc1NC(=O)CN(C)C(=O)c1cc2c(s1)CCCC2	–	–	?	5µM
Cc1ccc(-n2nnnc2SCC(=O)NC2CCCc3ccccc32)cc1 (stereo not given)	–	–	–	10µM
CN(CC(=O)NC(=O)NCc1ccccc1)Cc1ccc(Cl)cc1	–	–	–	?
CCc1ccc(CNC(=O)c2cnc3sc(N4CCOCC4)nn3c2=O)cc1	–	·	–	–
CCc1nnc2c(N3CCN(c4cccc(C(F)(F)F)c4)CC3)nc3ccccc3n12	–	·	–	–
COc1cccc(C(=O)Nc2nc3ccccc3[nH]2)c1	–	–	?	7.94µM
CCOC(=O)C(C)/C(C)=N/NC(N)=S (stereo not given)	–	–	0.56µM	?
CCSc1ccccc1C(=O)N1CCN(c2nc3ccccc3s2)CC1	–	·	–	?
COc1ccccc1OCCOc1ccc(C(=O)c2ccccc2)cc1	–	–	–	8.91µM
C=CCNC(=O)c1c(CSc2ccc(Cl)cc2)noc1C(=O)NCc1ccccc1	–	–	–	7.9µM
SMILES	PTHR1 ag	GLP1R ag	GLP1R cytotox	GLP1R inv ag
Cc1ncsc1CCSc1nc2ccccc2c(=O)n1C	–	11.2µM	–	–
Cc1ccc(C(OCC(O)CNCc2ccc(F)cc2)c2ccccc2)cc1 (stereo not given)	–	–	?	5.6µM
Cc1cc(S(=O)(=O)Nc2ccc(-c3ccc(N4CCCCCC4)nn3)cc2)c(C)cc1Cl	–	·	–	7.9µM
O=C(CCC(=O)c1ccc(F)cc1)Nc1ccc(Cl)cc1	–	·	–	–
S=C(Nc1ccc(Cl)cc1)NC1CC2CCCC(C1)N2C1CC1 (stereo not given)	–	–	–	?
CC(C)(C)c1cc(NC(=O)C2(C)CCN2C(=O)c2ccccc2CCc2ccccc2)no1 (stereo not given)	–	–	–	8.91µM
COC(=O)CNC(c1ccccc1Cl)c1cc(Br)ccc1NS(=O)(=O)c1ccc(C)cc1 (stereo not given)	–	–	–	3.55µM
CC(C)/C=C1\CC/C(=C\c2ccc(N(C)C)cc2)C1=O	–	–	–	–
CCc1ccc(NC(=O)CN2C(=O)C(c3ccc(Cl)cc3)=NC23CCCCC3)cc1	–	·	–	11µM
CC(=O)n1cc(Nc2ccccc2C(=O)O)c2ccccc21	–	–	–	–
CC(C)c1cnc2c(c1SCC(=O)c1ccc(Cl)cc1)c(=O)n(C)c(=O)n2C	–	·	–	?
CCOc1ccc(NC(=O)c2ccc(F)c(S(=O)(=O)N(Cc3ccc(C(=O)OC)cc3)Cc3ccc(OC)c(OC)c3)c2)cc1	–	·	–	–
CCC(CCCO)CCC[C@H](C)CCC1OCCO1 (stereo not given in full)	–	–	–	8.9µM
O=C(/C=C/c1ccccc1)N1CCN(Cc2cc(=O)n3nc(-c4ccccc4)sc3n2)CC1	–	·	–	–
CCOc1cccc(CC(=O)N2CCc3c([nH]c4ccccc34)C2c2ccccc2)c1OCC (stereo not given)	–	·	–	?
CN(C)c1cccc(C(=O)Nc2nc3ccccc3[nH]2)c1	–	–	–	3.55µM
CCCNC(=O)C1CCN(Cc2cc3ccccc3n2Cc2ccccc2)CC1	–	·	–	?
CCN(CCCNC(=O)c1ccc(Sc2ccc(Cl)cc2)c(NC(C)=O)c1)c1ccccc1	–	·	–	10µM
COc1ccc(/C=C2\SC(=S)N(CCCC(=O)N3CCN(C)CC3)C2=O)cc1	–	–	?	?
CC1CCN(CCCCOc2ccccc2[N+](=O)[O-])CC1	–	–	8.9µM	–
COc1cccc(-c2ncnn2-c2sc3c(c2C#N)CCCCC3)c1OC	–	·	–	–
C/C(=N\NC(=O)CN(c1ccccc1)S(C)(=O)=O)c1ccccc1O	–	–	–	5µM
O=C1NN(c2ccccc2)C(=O)/C1=C\c1ccccc1	–	–	–	?
Cc1cccc(C(=O)Nc2ccc3nc(SCC(=O)N4CCCC4)sc3c2)c1	–	·	–	–
COc1ccc(N(Cc2cccs2)C(=O)COc2cccc(Cl)c2)cc1	–	·	–	14µM
O=C(CCN1C(=O)C2C3C=CC(C3)C2C1=O)N1CCN(c2ccccn2)CC1 (stereo not given)	–	–	–	–
O=C(NC(c1ccccc1)c1ccc2ccccc2n1)C1CCN(CCOc2ccc(Cl)cc2)CC1 (stereo not given)	–	–	–	11µM
COc1ccc(N2CC(NC(=O)C(c3ccccc3)c3ccccc3)CC2=O)cc1OC (stereo not given)	–	–	–	–
CCC(=O)N1CCN(c2ccccc2NC(=O)COc2ccc(C(C)C)cc2)CC1	–	–	–	10µM
c1ccc(-c2nc3ccccc3n2C(c2ccccc2)c2nc3ccccc3[nH]2)cc1 (stereo not given)	–	·	–	–
